Screening results as filed in PubChem BioAssay.
ROMK primary: modulators of human ROMK potassium channel; P48048; Tet-inducible ROMK, thallium flux fluorescence; actives lie on both sides; B-score at 10 µM; 2% of 130,000 active; AID 1918;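 active = signal ratio slope over the read window, or its plate-corrected B-score, at least 3 SD from the plate mean, either direction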;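 note: B-score of the F/F0 ratio slope over 7 to 12 s after thallium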
Target sequence (P48048 whole entry, looked up): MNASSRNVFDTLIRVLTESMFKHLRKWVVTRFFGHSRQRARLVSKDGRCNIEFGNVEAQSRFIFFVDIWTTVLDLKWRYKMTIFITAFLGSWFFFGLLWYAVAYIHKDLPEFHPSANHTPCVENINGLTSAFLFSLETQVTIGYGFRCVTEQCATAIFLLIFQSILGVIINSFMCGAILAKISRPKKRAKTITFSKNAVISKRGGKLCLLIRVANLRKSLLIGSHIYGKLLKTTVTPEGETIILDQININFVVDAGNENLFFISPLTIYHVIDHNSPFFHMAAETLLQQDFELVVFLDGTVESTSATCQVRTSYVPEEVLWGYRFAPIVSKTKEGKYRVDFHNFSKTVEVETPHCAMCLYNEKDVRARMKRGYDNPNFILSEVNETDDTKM
PERK inh: human PERK inhibition, primary cell-based screen | inhibition, % at 5.6 µM | 0.17% of 220,000 active | CHO PERK-DD fusion, SEAP luminescence translation reporter | Q9NZJ5 | AID 1416;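 active = inhibition above the mean inhibition of all tested compounds plus 3 SD, set separately per screening campaign, cut at about 2.9% in these data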;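 note: PERK kinase domain activated by AP20187 dimerizer at 100 nM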
WT yeast gro inh: growth inhibition of WT yeast, mitochondrial fusion screen. mitochondrial fusion phenotypic screen, WT strain. inhibition, % at 10 µM. 2.1% of 190,000 active. AID 1362; in the data active = inhibition above about 58%; tested in S. cerevisiae
Arbovirus anti: arbovirus infection inhibition; arbovirus infection cell-based antiviral screen; 0.37% of 200,000 active; inhibition, % at 10 µM; in the data active = inhibition above about 30%
Large screens that a line does not name were inactive. In the library only some 3.3% were active in any assay of this set; here they are far more common.

O=C(Cn1cc[n+](CC(=O)c2ccccc2)c1)c1ccccc1	none (no result: ROMK primary)
CC(C)c1nc(SCC(=O)Nc2ccc(N(C)C)cc2)c2ccccc2n1	none
CC(=O)c1cccc(OCC(=O)N(C)CC(=O)Nc2ccc(F)cc2)c1	none (no result: ROMK primary, WT yeast gro inh, Arbovirus anti)
COc1ccc2cc(/C=C3\SC(=S)NC3=O)c(N3CCOCC3)nc2c1	WT yeast gro inh 72 (no result: ROMK primary)
O=S(=O)(c1ccccc1)c1cnc(-c2cccnc2)nc1-c1ccc(Cl)cc1Cl	WT yeast gro inh 67 (no result: ROMK primary)
Cn1c(NC(=O)c2ccccc2F)cc(=O)n(C)c1=O	none (no result: ROMK primary)
Cc1cc(NC(=O)NC(C)(C(F)(F)F)C(F)(F)F)no1	none (no result: ROMK primary, WT yeast gro inh, Arbovirus anti)
O=C(c1ccc(C(=O)N2CCCc3ccccc32)s1)N1CCCc2ccccc21	WT yeast gro inh 97 (no result: ROMK primary)
Cc1nc(N2CCN(Cc3ccc4c(c3)OCO4)CC2)c2oc3ccccc3c2n1	none (no result: ROMK primary, PERK inh)
Cc1cccc(N2CCN(C(=O)c3c(C)nn(Cc4ccccc4Cl)c3C)CC2)c1C	WT yeast gro inh 59.7
O=C(CNC(=S)N(Cc1ccccc1)Cc1ccccc1F)NCCc1ccc(Cl)cc1	WT yeast gro inh 75
COc1ccc(Nc2nc(NC(C)(C)C)nc(N3CCCC3)n2)c(OC)c1	WT yeast gro inh 84 (no result: ROMK primary)
CC1Cc2ccccc2N1C(=O)CSc1ccccc1 (centres undefined)	Arbovirus anti 30
N=c1c2c(n(Cc3ccc([N+](=O)[O-])cc3)c3c1CCC3)CCCC2	WT yeast gro inh 67
CCCCn1c(CCC(=O)O)nc2cc(S(=O)(=O)N(CC)CC)ccc21	none (no result: ROMK primary, WT yeast gro inh, Arbovirus anti)
O=S(=O)(Cc1ccccc1)Cc1cnc(Cl)s1	none
Nc1nnc(-c2cc3c(ccc4ccccc43)oc2=O)s1	none (no result: ROMK primary)
CC(C)(C)c1ccc(OCCNC(=S)Nc2ccccc2)cc1	WT yeast gro inh 81.8 (no result: ROMK primary)
Cc1noc(C)c1C(=O)OCC(=O)Nc1ccccc1C(=O)NC(C)c1ccccc1 (centres undefined)	none (no result: ROMK primary)
N=c1ccn(CC(=O)c2ccc(-c3ccccc3)cc2)cc1	WT yeast gro inh 66.0
N#Cc1nc(-c2ccc(OCc3ccccc3)cc2)oc1NCc1cccnc1	none
O=C(Nc1nc(-c2ccccc2)cs1)c1ccccc1NS(=O)(=O)c1ccc(F)cc1	WT yeast gro inh 78
CCCOC(=O)CN1C(=O)c2ccccc2C1=O	WT yeast gro inh 79
Cc1cccc2sc(NNC(=O)c3cc(-c4cccs4)nc4ccccc34)nc12	WT yeast gro inh 59
Cc1cc(C)c(S(=O)(=O)Nc2ccc(O)cc2)c(C)c1	none (no result: ROMK primary)
OCCN1CCN(CCCN2c3ccccc3Sc3ccc(Cl)cc32)CC1	WT yeast gro inh 96 (no result: ROMK primary)
O=C(NCCCN1CCOCC1)C(=O)N/N=C/c1ccccc1O	none (no result: ROMK primary, WT yeast gro inh, Arbovirus anti)
CCOC(=O)N1CCN(Cc2nc(N)nc(Nc3ccc(Cl)cc3)n2)CC1	none
Cc1noc(C)c1C(=O)OCC(=O)Nc1ccccc1Oc1ccccc1	WT yeast gro inh 59.0
CCC(CC(C)(C)O)C(=O)NNC(=S)Nc1ccccc1 (centres undefined)	none
Cc1ccc(NC(=O)COc2ccccc2)c(NC(=O)c2ccccc2C)c1	none (no result: ROMK primary, WT yeast gro inh, Arbovirus anti)
COC(=O)c1cc(NC(=S)Nc2cc(Cl)cc(Cl)c2)cc(C(=O)OC)c1	WT yeast gro inh 77
O=C(Cn1cnc2nc3n(c2c1=O)CCC3)NCc1ccccc1	none
Cc1ccc(NC2=Nc3ccccc3CC2)cc1	none
Fc1ccccc1Nc1nc2c(s1)CCc1ccccc1-2	WT yeast gro inh 64 (no result: ROMK primary)
O=C(COC(=O)c1ccc[n+]([O-])c1)Nc1c(Br)cc([N+](=O)[O-])cc1Br	none
COc1cccc(Nc2nc(-c3sc(NC(=O)CC(C)C)nc3C)cs2)c1	none (no result: ROMK primary)
S=C1NCCc2ccccc2C1c1ccccc1 (centres undefined)	none
N#Cc1c(N)c(C#N)c(-c2ccc3c(c2)OCO3)c2c1CCCC2	none (no result: ROMK primary, PERK inh)
COc1ccc(Cn2c(/C=C/c3ccccc3)nc3ccccc32)cc1	none (no result: ROMK primary)
CC/C(C)=N/Nc1cccc([N+](=O)[O-])c1	WT yeast gro inh 67 (no result: ROMK primary)
O=C1c2ccccc2C(=O)N1CCN1CCCCC1	WT yeast gro inh 66 (no result: ROMK primary)
CC(=O)N1N=C(c2cccc(Cl)c2)OC1c1ccc(C(C)C)cc1 (centres undefined)	WT yeast gro inh 78
Cc1cc(C)c(S(=O)(=O)/N=C2/C=C(Sc3ncn[nH]3)C(=O)c3ccccc32)cc1C	ROMK primary -4.9
Cc1ccc(-c2nnc3n2CCCCC3)cc1	WT yeast gro inh 73.8
COc1cc2c(cc1NC(=O)CSc1ccccc1)oc1ccccc12	none
Cc1nnc(NC(=O)c2nn(CC(C)C)c(=O)c3ccccc23)s1	none
C(=N\Nc1nc(-c2ccccc2)cs1)/c1ccncc1	none (no result: ROMK primary)
CCCSc1nc(NCc2ccco2)c2c3c(sc2n1)COC(C)(C)C3	WT yeast gro inh 69.5 (no result: ROMK primary)
COCCNC(=O)/C(C#N)=C/c1ccc(OCc2ccccc2)cc1	none (no result: ROMK primary)
O=c1c2ccccc2c(C=Nc2cccc(S(=O)(=O)NCc3ccco3)c2)c(O)n1-c1ccc(Cl)cn1	none (no result: ROMK primary)
N=c1c2c(n(Cc3ccc(Cl)c(Cl)c3)c3c1CCC3)CCCC2	WT yeast gro inh 72 (no result: ROMK primary)
COc1ccccc1N=Nc1nc(-c2ccccc2)c(-c2ccccc2)[nH]1	WT yeast gro inh 64
COc1ccc(C(=O)O/N=C(/c2ccccc2)c2ccncc2)cc1	none
C=CCn1c(C)c(C(C)=O)c(N2CCN(C(c3ccccc3)c3ccccc3)CC2)nc1=S	WT yeast gro inh 72
Cc1cc(C)nc(NC(=O)/C=C/c2ccc(Cl)cc2Cl)c1	WT yeast gro inh 74.2
CC(SCC(=O)Nc1ccc(S(=O)(=O)N2CCCCC2)cc1)C(=O)O (centres undefined)	none
CCOC(=O)C1CCN(C(=O)c2cccc(Cl)c2)CC1	none (no result: ROMK primary)
COc1ccc(-n2c(SCC(=O)N3CCCC3)nc3c([nH]c4ccccc43)c2=O)cc1	none (no result: ROMK primary, PERK inh)
CCOc1ccc(-n2c(SCC(=O)Nc3cc(OC)c([N+](=O)[O-])cc3C)nc3ccccc32)cc1	Arbovirus anti 53.9 (no result: ROMK primary)
CSc1nc(-c2ccc(Cl)cc2Cl)[nH]c(=O)c1C#N	Arbovirus anti 42
CCOC(=O)C1CCN(c2nc(-c3ccc(C)cc3)nc3ccccc23)CC1	WT yeast gro inh 71.0
O=C(O)c1ccc(CS(=O)c2cccc(C(F)(F)F)c2)o1 (centres undefined)	PERK inh 3.7 (no result: ROMK primary)
Cc1ccccc1CSCCNC(=S)Nc1ccccc1	WT yeast gro inh 71
CCOC(=O)CN1C(=O)c2ccccc2C1=O	none
COc1ccc(-n2cc(CNC3CCN(C)CC3)c(-c3cccc(F)c3)n2)cc1	WT yeast gro inh 59
COc1ccc(-c2cc(-c3ccc(Br)cc3)nc3ncnn23)cc1OC	Arbovirus anti 72 (no result: ROMK primary)
CCCC(C)c1nnc(NC(=O)C2CCCO2)s1 (centres undefined)	none (no result: ROMK primary)
COC(=O)c1nnn(CC(=O)NC(=O)Nc2ccccc2)c1C(=O)OC	none
COC(=O)c1cc(OC)c(OC)cc1NC(=O)Nc1ccc(OC)cc1OC	none (no result: ROMK primary)
COc1ccc(Cl)cc1-c1n[nH]c(=S)n1C1CCCCC1	none
